RXFP1 ag = RXFP1 (human) receptor agonism; Potency, µM (top dose mostly 57.5 µM), actives largely listed as activators; Q9HBX9; actives 0.3% (n = 370,000); AID 2676; HEK293T-RXFP1 cAMP TR-FRET, 30 min; response scale: percent of porcine relaxin response, buffer zero; also: nearly all actives have a fitted effect of over 60% in size
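cAMP rise read by TR-FRET after 30 min, 37C compound exposure (up to 58 uM) in RXFP1-transfected HEK293 cells with Ro 20174 present. EC50 from Hill-equation fits, with 29 nM porcine relaxin as 100% and buffer as basal.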
RXFP1 antag = blocks the human relaxin receptor RXFP1. Q9HBX9. HEK293-RXFP1, relaxin-stimulated cAMP HTRF, 30 min; stronger effect = lower value. activity change, negative = inhibition, % at 57.5 µM. actives 0.59% (n = 350,000);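 active = activity change of -60% or lower, but not beyond a set lower limit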
hERG WT inh = KCNH2 (human, wildtype) channel inhibition; Q12809; U2OS, BacMam KCNH2, thallium flux FluxOr; stronger effect = lower value; activity change, % at 1.84 µM; actives 0.37% (n = 340,000); AID 720551;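 active = maximum activity change below -70%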
Target sequence (Q12809 whole entry, looked up): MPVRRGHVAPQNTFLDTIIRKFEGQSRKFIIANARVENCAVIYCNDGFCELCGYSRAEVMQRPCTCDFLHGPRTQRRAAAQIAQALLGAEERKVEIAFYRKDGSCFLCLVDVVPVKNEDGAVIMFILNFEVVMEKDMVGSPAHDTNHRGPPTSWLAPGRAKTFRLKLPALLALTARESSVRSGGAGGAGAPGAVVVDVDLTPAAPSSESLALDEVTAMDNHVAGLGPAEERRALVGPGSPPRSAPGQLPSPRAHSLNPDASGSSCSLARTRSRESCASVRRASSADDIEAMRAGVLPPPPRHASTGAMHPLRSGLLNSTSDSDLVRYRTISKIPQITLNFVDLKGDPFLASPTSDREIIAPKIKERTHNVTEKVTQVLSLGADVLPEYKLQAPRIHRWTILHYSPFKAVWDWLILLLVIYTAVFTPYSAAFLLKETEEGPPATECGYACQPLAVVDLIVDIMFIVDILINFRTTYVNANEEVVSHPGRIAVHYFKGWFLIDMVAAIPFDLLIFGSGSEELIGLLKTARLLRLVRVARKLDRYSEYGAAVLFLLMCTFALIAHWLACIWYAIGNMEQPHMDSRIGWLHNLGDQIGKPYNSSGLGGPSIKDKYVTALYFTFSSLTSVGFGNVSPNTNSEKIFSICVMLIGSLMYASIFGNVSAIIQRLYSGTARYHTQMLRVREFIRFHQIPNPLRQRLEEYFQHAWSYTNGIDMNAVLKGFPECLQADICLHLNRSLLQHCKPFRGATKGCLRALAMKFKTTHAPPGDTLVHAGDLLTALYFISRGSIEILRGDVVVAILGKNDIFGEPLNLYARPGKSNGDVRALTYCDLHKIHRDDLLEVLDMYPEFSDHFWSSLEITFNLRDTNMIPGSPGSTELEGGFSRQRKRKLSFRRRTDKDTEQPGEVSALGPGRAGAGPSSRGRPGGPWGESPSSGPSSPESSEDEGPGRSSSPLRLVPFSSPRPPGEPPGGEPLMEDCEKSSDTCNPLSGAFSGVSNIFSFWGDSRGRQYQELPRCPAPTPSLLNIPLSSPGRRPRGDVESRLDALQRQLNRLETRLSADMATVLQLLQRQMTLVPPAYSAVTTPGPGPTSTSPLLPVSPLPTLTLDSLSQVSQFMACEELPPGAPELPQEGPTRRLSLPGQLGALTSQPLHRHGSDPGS
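U2OS cells were transduced with wild-type KCNH2 virus (2.03 x 10^8 / mL) for 4 h at room temperature, then cultured overnight at 37 C. Thallium flux was read with FluxOr dye. Rate constants were normalized to DMSO controls.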
Glioma ERSR ind = inducers of ER stress response in human glioma cells. Potency, µM, usual class: activators. AID 602332. actives 0.02% (n = 420,000). U87-MG GRP78 promoter luciferase reporter, 16 h; also: series mostly up to about 76 µM; nearly all actives have a fitted effect of over 35% in size
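Stably transfected U87-MG glioma cells carrying a GRP78-based luciferase sensor; 16 h compound incubation. Luminescence end-point read 10 min after Bright-Glo addition at room temperature.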
KCNH2 3.1 inh = inhibitors of human KCNH2 3.1 potassium channel isoform. U2OS KCNH2 3.1, thallium flux FluxOr; stronger effect = lower value. activity change, % (tested at about 1.8 µM). actives 0.95% (n = 340,000);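 active = maximum activity change below -70%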;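 also: thallium influx rate constant from kinetic fluorescence after stimulation buffer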
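Channel expression came from 3.1 mutant virus (1.77 x 10^8 /mL) applied to suspended U2OS cells for 4 h. Flux was tracked with FluxOr dye plus Red40 quencher, and kinetic rate constants normalized to controls.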
PTHR1 ag = activates the human parathyroid hormone receptor PTHR1. Q03431. HEK293 GP2 PTHR1 cells, GloSensor cAMP luminescence, 1 h. Potency, µM (titrated, usually from 115 µM), most hits filed as activators. actives 0.075% (n = 410,000). AID 743266; also: nearly all actives have a fitted effect of over 55% in size
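HEK-293-derived GP2 cells expressing PTHR1 and a GloSensor cAMP reporter, 3,000/well, plated overnight, given luciferin plus IBMX (each 0.5 mM as added) for 1 h at 37 °C, then compound for 1 h at 37 °C. Luminescence was read after 15 min at room temperature.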
Of the large screens only hits and unclear results are named; the others gave an inactive call. Only some compounds are listed: those with a hit (about 1.4% of all), similar ones and a draw of the others. Unless noted, calls follow the shape of the dose curve; as a rule, active = well fitted curve in the direction sought with a large enough effect; inconclusive = small, poorly fitted or top-dose-only effect, or another doubt; inactive = no such curve, though single readings can be large; an effect the other way counts as inactive or inconclusive.

CCNc1nc(Oc2ccc(C(=O)OCC)cc2)nc(N2CCOCC2)n1	none (no result: RXFP1 antag, hERG WT inh, Glioma ERSR ind, KCNH2 3.1 inh, PTHR1 ag)
COc1ccc(-c2noc(-c3ccccc3-c3ccccc3)n2)cc1OC	none
CCN1C(=O)/C(=C/C=C2/Sc3ccccc3N2CCO)SC1=S	none
COc1ccc(CN2CCN(C(c3ccc(F)cc3)c3ccc(F)cc3)CC2)c(OC)c1OC	RXFP1 antag -105.7, KCNH2 3.1 inh inconclusive (no result: RXFP1 ag)
O=C(CSc1ccc(Cl)cc1)N1CCN(c2ncc(C(F)(F)F)cc2Cl)CC1	KCNH2 3.1 inh -124.3
Cc1ccc(S(=O)(=O)Nc2ccc3c(c2)nc(CCN2CCN(c4ccccn4)CC2)n3C)cc1	KCNH2 3.1 inh -96
CCOC(=O)c1c(S(=O)(=O)NCC(=O)Nc2ccc(OC)cc2)c(C)n(C)c1C	KCNH2 3.1 inh -162.2
O=C(c1cccc(Cl)c1)N1c2ncnn2C2(CCCCC2)[C@@H]2CCCC[C@@H]21	RXFP1 antag -61 (no result: hERG WT inh, KCNH2 3.1 inh)
CC1CN(CC(O)COc2ccc(C#N)cc2)CCN1CC(O)COc1ccc(C#N)cc1 (stereo unspecified)	hERG WT inh -118, KCNH2 3.1 inh -102
CCCn1cc(CN2CCC(Cc3ccccc3)(C(=O)OCC)CC2)c(C)n1	RXFP1 antag inconclusive
Cc1ccc(C)c(N2CCN(C(=O)Cn3ncc4c(=O)oc5ccccc5c43)CC2)c1	none (no result: RXFP1 antag, hERG WT inh, KCNH2 3.1 inh)
COc1ccc(S(=O)(=O)N(CC(=O)N/N=C/c2cccs2)c2cc(C)cc(C)c2)cc1OC	KCNH2 3.1 inh -95
COc1ccc(CCNC(=O)CCN2C(=O)C(C)Oc3ccc(C)cc32)cc1OC (stereo unspecified)	none
O=[N+]([O-])c1ccc(COc2ccc(Br)cc2CN2CCOCC2)cc1	KCNH2 3.1 inh -90
CCC(=O)N1CCc2cc(Br)cc(S(=O)(=O)Nc3c(C)n(C)n(-c4ccccc4)c3=O)c21	none (no result: RXFP1 antag, hERG WT inh, Glioma ERSR ind, KCNH2 3.1 inh, PTHR1 ag)
O=C(OCc1ccc([N+](=O)[O-])cc1)c1cc([N+](=O)[O-])ccc1N1CCOCC1	hERG WT inh -106, KCNH2 3.1 inh -89
CCOc1ccc(Br)cc1S(=O)(=O)Nc1ccc(C(=O)OCC(=O)Nc2ccc(C#N)cc2)cc1	KCNH2 3.1 inh -93
CCO/C(=C/c1sc2ccc(OC)cc2[n+]1CCCS(=O)(=O)[O-])CC	none
COc1ccc(C[C@H]2CN3C(=NC[C@@H]3Cc3ccc(O)cc3)N2C[C@H](C)NC(=O)c2ccc(C)c(Br)c2)cc1	hERG WT inh -164 (no result: RXFP1 antag)
Cc1ccc(C(=O)N2CCN(c3ncccn3)CC2)cc1S(=O)(=O)N1CCCCC1	none (no result: RXFP1 antag)
FC(F)(F)Oc1ccccc1C(c1nnnn1Cc1ccccc1)N1CCN(C/C=C/c2ccccc2)CC1 (stereo unspecified)	none (no result: RXFP1 ag, RXFP1 antag, hERG WT inh, KCNH2 3.1 inh)
CC1(C)CC(NC(=S)NCc2ccco2)CC(C)(C)N1	none
Cc1ccccc1-c1nc(CS(=O)(=O)CC(=O)NCCN2CCOCC2)c(C)o1	none
O=c1ccc2ccc(O)c(O)c2o1	Glioma ERSR ind 41µM (no result: RXFP1 ag, RXFP1 antag, hERG WT inh, KCNH2 3.1 inh, PTHR1 ag)
Cn1c(CCN2CCCCC2)nc2cc(NS(=O)(=O)c3ccc(F)cc3)ccc21	KCNH2 3.1 inh -89, PTHR1 ag inconclusive
CC(C)Oc1ccc(C(CCNCc2ccc(O)cc2)c2ccccc2)cc1 (stereo unspecified)	none
CN1CCN(c2nc(-c3ccco3)cc(C(F)(F)F)n2)CC1	none
CCOc1ccc(C(C)=O)cc1CN1C(=O)NC2(CCCCCC2)C1=O	RXFP1 antag -101
CCOC(=O)CC(=O)CSc1nc2c(sc(=S)n2-c2ccccc2)c(=O)[nH]1	none
CCCC(C(=O)O)n1c(O)c(C=C2N=c3ccccc3=N2)sc1=S (stereo unspecified)	RXFP1 antag -60.6
COc1ccc(-c2nc(CS(=O)(=O)CC(=O)NC3CCCCCC3)c(C)o2)cc1	hERG WT inh -102
CC(=O)NC12CC3CC(C1)CC(C(=O)NCc1ccc(C)cc1)(C3)C2	RXFP1 antag -68
OCc1ccccc1SSc1ccccc1CO	RXFP1 antag -65 (no result: RXFP1 ag)
COc1cc([C@H]2Oc3cc([C@H]4Oc5cc(O)cc(O)c5C(=O)[C@@H]4O)ccc3O[C@@H]2CO)ccc1O	none

Screens from PubChem.
